Reference: article PMC4552634, “A New Set of Chemical Starting Points with Plasmodium falciparum Transmission-Blocking Potential for Antimalarial Drug Discovery” (PLoS ONE, 2015)
Where two headings read alike, the source gives them in different places. Out of some 13,000 compounds screened, about 3,200 (25%) showed an effect of 50% or more. The list shows a part of the results.

System: P. falciparum stage V gametocytes
Design: BacTiter-Glo ATP luminescence viability of purified stage V gametocytes in 384-well plates, per cent inhibition versus DMSO
Conditions: 48 h, 5 µM, inhibitor

Row | SMILES | % Inhibition | % Inhibition (% Inhibition)
1 | Cc1cc(C(=O)Nc2ccc3c(c2)CCN3C2CCN(Cc3ccc4nsnc4c3)C2)no1 (stereo not drawn) [TCMDC-135076] | -30.56% | 
2 | O=c1cc(NCCCCNCc2cccc(Br)c2)[nH]c2ccccc12 [TCMDC-139312] | -82.6% | 
3 | CCC[C@@H]([C@@H](CC(C)C)C(=O)N[C@@H](CCCCNC(=O)c1cccc(OC)c1)C(=O)Nc1nccs1)N(O)C=O [TCMDC-137305] | 57.38% | 
4 | CN(c1ccccc1)S(=O)(=O)c1cccc(NC(=O)c2ccc(-n3ccnc3)c([N+](=O)[O-])c2)c1 [TCMDC-125320] | 19.17% | 
5 | COc1ccc2ccccc2c1C=NNc1ccnc2cc(Cl)ccc12 [TCMDC-123949] | -70.44% | 
6 | COc1ccc(CNc2nc(Nc3cccc(C#N)c3)nc(Nc3cccc(C#N)c3)n2)cc1Cl [TCMDC-138547] | 52.56% | 
7 | O=C(Cc1cccc2ccccc12)NC1CCN(c2ccnc3cc(Cl)ccc23)C1 (stereo not drawn) [TCMDC-133666] | -21.93% | 
8 | Cc1cccc2nc(-c3ccc(-c4ccc(CNCCCN5CCCC5=O)cc4)s3)[nH]c12.O=C(O)C(F)(F)F [TCMDC-132755] | 11.61% | 
9 | CCOc1ccc(C(=O)Nc2cc(Cl)ccc2O)cc1Cl [TCMDC-123684] | -34.32% | 
10 | Cc1cc2c(cc1Cl)N(C(=O)Nc1cc(F)cc(-c3cncnc3)c1)CC2 [TCMDC-139052] | -4.717% | 
11 | OC(CNc1ccnc(Nc2cccc(OCCCN3CCOCC3)c2)n1)c1ccccc1 (stereo not drawn) [TCMDC-136465] | 23.11% | 
12 | CCCN(CCC)CCCNc1ccc(C(=O)Nc2ccc(C(C)C)cc2)cc1[N+](=O)[O-] [TCMDC-125688] | 90.5% | 
13 | C=CCOC(=O)N1CCC(CNCc2ccc(-c3ccc(-c4nc5cc(C(F)(F)F)ccc5[nH]4)cc3)cc2)C1.O=C(O)C(F)(F)F (stereo not drawn) [TCMDC-133041] | -74.05% | 
14 | COc1ccc2[nH]cc(C3CCN(CCCCCNC(=O)c4ccc(-c5ccccc5)cc4)CC3)c2c1 [TCMDC-139053] | 30.55% | 
15 | Cc1csc2nc(-c3ccccn3)nc(Nc3ccncn3)c12 [TCMDC-138927] | 119.9% | 
16 | CN(C)Cc1cccc2[nH]c(-c3csc(Cc4cc(Cl)ccc4OCc4ccccc4)n3)nc12 [TCMDC-132174] | 97.26% | 
17 | O=C(/C=C/c1ccc(C(F)(F)F)cc1)NC1CCC(CN2CCC(c3c[nH]c4ccccc34)CC2)CC1 (stereo not drawn) [TCMDC-139758] |  | 96.79%
18 | NC1=NC(Cc2ccccc2)N(c2ccc(Cl)cc2)C(N)=N1 (stereo not drawn) [TCMDC-131291] | 0.2754% | 
19 | O=C(NC1CCN(Cc2ccccc2)CC1)c1ccc2c(=O)n(Cc3ccc(Cl)cc3)c(=S)[nH]c2c1 [TCMDC-125694] | 0.6987% | 
20 | CC(C)[C@H](NC(=O)c1ccc(O)c(-c2ccc(Cl)c(Cl)c2)c1)C(=O)NCCN1CCCC1 [TCMDC-140828] | 38.9% | 
21 | O=C1COc2ccccc2N1C/C=C(\CN1CCC(c2ccccc2)CC1)c1cc(Cl)cc(Cl)c1 [TCMDC-134528] | -40.54% | 
22 | CCn1cc(CN2CCCC(C(=O)Nc3ccc(-c4nc5ccccc5[nH]4)cc3)C2)c(C)n1 (stereo not drawn) [TCMDC-124673] | -63.8% | 
23 | Cc1cc(NCCC(=O)NCCOc2ccccc2)nc(NCc2ccccc2C)n1 [TCMDC-134900] | 9.691% | 

Row | SMILES | % Inhibition | % Inhibition (% Inhibition)
24 | O=C(Cc1cnc[nH]1)Nc1cccc(-c2cccc(-c3nc4ccc(C(F)(F)F)cc4[nH]3)c2)c1 [TCMDC-136948] | -28.45% | 
25 | CC(C)CCN1CCC(Oc2ccc(NC(=O)c3cccs3)cc2Cl)C1 (stereo not drawn) [TCMDC-133979] | 54.06% | 
26 | CS(=O)(=O)c1ccc2c(c1)CCN(CCC1CCC(NC(=O)C(=Cc3ccc(Cl)cc3Cl)c3ccc(-c4ccccc4)cc3)CC1)CC2 (stereo not drawn) [TCMDC-141426] | -11.75% | 
27 | CCCCc1ccc(S(=O)(=O)Nc2ccc3c(c2)CCN(Cc2c[nH]c4cnccc24)CC3)cc1 [TCMDC-136797] | -5.765% | 
28 | CC1(C)CCCN(Cc2c(O)ccc3c(=O)c(-c4nc5ccccc5s4)c(N)oc23)C1 [TCMDC-124009] | -3.964% | 
29 | COc1ccc2nccc([C@@H](O)CN3CCC(NCc4ccc5c(c4)NC(=O)C(C)S5)CC3)c2c1 (stereo partly drawn) [TCMDC-141222] | 79.58% | 
30 | Cn1nc(-c2ccc(NC(=O)Nc3cc(C(F)(F)F)ccc3F)c(F)c2)c2cnc(NCCCN3CCOCC3)nc21 [TCMDC-141607] | 30.03% | 
31 | CN(C)CCN(Cc1ccccc1)c1ccc([N+](=O)[O-])cc1C(F)(F)F [TCMDC-135372] | 16.64% | 
32 | Oc1c(Cl)cc(Nc2nccc(Nc3ccc(Oc4ccccc4)cc3)n2)cc1Cl [TCMDC-138588] | -66% | 
33 | COc1cc(C=Cc2ccc3ccccc3n2)cc(Br)c1OCC(=O)N(C)C [TCMDC-124818] | 44.47% | 
34 | COc1ccc(OC)c(C(O)C(C)NCc2cc(Cl)ccc2O)c1 (stereo not drawn) [TCMDC-137921] | 36.34% | 
35 | O=C(/C=C/c1ccc(C(F)(F)F)cc1)NC1CCC(CN2CCC(c3c[nH]c4ccccc34)CC2)CC1 (stereo not drawn) [TCMDC-139768] |  | 87.3%
36 | COc1ccc2nc(C)cc(N/N=C/C=C/c3ccccc3)c2c1 [TCMDC-142095] | 88.89% | 
37 | C=CCC(C)n1ncc2c3c(N)nc(N)nc3ccc21 (stereo not drawn) [TCMDC-137867] | -15.57% | 
38 | COc1ccc(-c2nc(-c3ccc([N+](=O)[O-])cc3)no2)cc1OC [TCMDC-125731] | 16.37% | 
39 | Cc1cccc2sc(N(CCCn3ccnc3)C(=O)C=Cc3cccs3)nc12 [TCMDC-124929] | 30.83% | 
40 | COc1cc(Nc2nc(N)n(C(=O)c3ccc4c(c3)OCO4)n2)cc(OC)c1OC [TCMDC-136737] | -65.07% | 
41 | CC(Oc1ccc(NC(=O)c2cccs2)cc1)C(=O)c1ccc(Cl)cc1 (stereo not drawn) [TCMDC-125438] | 17.92% | 
42 | Cc1cc(-c2cc3nc4c(c(=O)n3[nH]2)CCCC4)c(C)o1 [TCMDC-125325] | 32.39% | 
43 | COc1ccc2nccc([C@@H](O)CN3CCC(NC(=O)/C=C/c4ccc5[nH]c(=O)ccc5c4)CC3)c2c1 [TCMDC-141032] | -20.87% | 
44 | CC1(C)S(=O)(=O)CC(O)CS1(=O)=O [TCMDC-131669] | 10.31% | 
45 | CC(Cc1ccc(OCC(=O)NCC2CCN(CCc3cccc(Cl)c3)CC2)cc1)NCCc1cccc(Cl)c1 (stereo not drawn) [TCMDC-139834] | 46.25% | 
